Assay results from PubChem BioAssay AID1159580 (chemical genetic matrix, 2015).
Several values for one entry are separate records, joined by “and”; a condition that tells them apart may be missing. Equal values may be shown once. Out of some 5,500 compounds screened, about 2,000 (36%) were called active. Another 18% or so got no clear call; they are omitted. Rule as the data show it: active = normalized growth mostly below about 0.91 (no sharp cut-off); inconclusive = no clear call, values can overlap the other calls; inactive = mostly above about 0.92. The list shows a part of the results.

Test: chemical genetic growth profiling, strain panel (AID 1159580);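 also: tested at 20 µM; growth read once vehicle control cultures reached saturation at 30 °C; 1 = growth at the plate median or of vehicle wells; lower values mean less growth of the strain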
Details: growth OD

Measured: normalized growth

Cc1ccc(/C(=C\CN2CCCC2)c2ccccn2)cc1
inactive: S. cerevisiae deletion strains, locus YJR075W, strain HOC1, active compounds read low 1.01 and 0.98 | S. cerevisiae deletion strains, locus YKL009W, strain mrt4, active compounds read low 0.996 | S. cerevisiae deletion strains, locus YKL068W, active compounds read low 0.999 | S. cerevisiae deletion strains, locus YKL085W, strain MDH1 (second series), active compounds read low 1.01 | S. cerevisiae deletion strains, locus YKL085W, strain MDH1, active compounds read low 1.01 | S. cerevisiae deletion strains, locus YKL160W, strain elf1, active compounds read low 1.03 | S. cerevisiae deletion strains, locus YKL190W, strain CNB1, active compounds read low 1.02 | S. cerevisiae deletion strains, locus YKR001C, strain vps1, active compounds read low 0.986 | S. cerevisiae deletion strains, locus YKR026C, strain gcn3, active compounds read low 1 | S. cerevisiae deletion strains, locus YKR091W, strain srl3, active compounds read low 0.991 | S. cerevisiae deletion strains, locus YLL001W, strain dnm1, active compounds read low 1.04 | S. cerevisiae deletion strains, locus YLL026W, active compounds read low 1.04 | S. cerevisiae deletion strains, locus YLL041C, strain sdh2, active compounds read low 1.01 | S. cerevisiae deletion strains, locus YLR027C, strain aat2, active compounds read low 1.04 | S. cerevisiae deletion strains, locus YLR039C, strain RIC1, active compounds read low 1.03 | S. cerevisiae deletion strains, locus YLR058C, strain SHM2, active compounds read low 1.01 | S. cerevisiae deletion strains, locus YLR102C, strain apc9, active compounds read low 0.998 | S. cerevisiae deletion strains, locus YLR113W, strain HOG1, active compounds read low 1.02 | S. cerevisiae deletion strains, locus YLR221C, strain rsa3, active compounds read low 0.977 | S. cerevisiae deletion strains, locus YLR258W, strain gsy2, active compounds read low 0.986 | S. cerevisiae deletion strains, locus YLR262C, strain YPT6 (second series), active compounds read low 1.02 | S. cerevisiae deletion strains, locus YLR262C, strain YPT6, active compounds read low 1.01 | S. cerevisiae deletion strains, locus YLR268W, strain sec22, active compounds read low 0.999 | S. cerevisiae deletion strains, locus YLR320W, strain mms22, active compounds read low 0.973 | S. cerevisiae deletion strains, locus YLR330W, strain CHS5, active compounds read low 1.01 | S. cerevisiae deletion strains, locus YLR342W, strain FKS1 (second series), active compounds read low 0.997 | S. cerevisiae deletion strains, locus YLR342W, strain FKS1, active compounds read low 1.02 | S. cerevisiae deletion strains, locus YLR357W, strain rsc2, active compounds read low 0.992 | S. cerevisiae deletion strains, locus YLR370C, strain arc18, active compounds read low 1.01 | S. cerevisiae deletion strains, locus YLR371W, strain rom2, active compounds read low 1.01 | S. cerevisiae deletion strains, locus YLR384C, strain iki3, active compounds read low 1 | S. cerevisiae deletion strains, locus YLR418C, strain cdc73, active compounds read low 0.991 | S. cerevisiae deletion strains, locus YML016C, strain PPZ1, active compounds read low 1 | S. cerevisiae deletion strains, locus YML032C, strain rad52, active compounds read low 1 | S. cerevisiae deletion strains, locus YML120C, strain ndi1, active compounds read low 1.05 | S. cerevisiae deletion strains, locus YML124C, strain tub3, active compounds read low 0.995 | S. cerevisiae deletion strains, locus YMR058W, strain fet3, active compounds read low 1.02 | S. cerevisiae deletion strains, locus YMR078C, strain ctf18, active compounds read low 0.997 | S. cerevisiae deletion strains, locus YMR125W, strain sto1, active compounds read low 1.02 | S. cerevisiae deletion strains, locus YMR129W, active compounds read low 1.01 | S. cerevisiae deletion strains, locus YMR205C, strain PFK2, active compounds read low 1.02 | S. cerevisiae deletion strains, locus YMR223W, strain ubp8, active compounds read low 0.998 | S. cerevisiae deletion strains, locus YMR231W, strain pep5, active compounds read low 0.999 | S. cerevisiae deletion strains, locus YMR263W, strain SAP30, active compounds read low 1.01 and 0.981 | S. cerevisiae deletion strains, locus YMR307W, strain GAS1, active compounds read low 0.983 and 0.987 | S. cerevisiae deletion strains, locus YNL067W, strain RPL9B, active compounds read low 1 | S. cerevisiae deletion strains, locus YNL071W, strain lat1, active compounds read low 0.986 | S. cerevisiae deletion strains, locus YNL128W, strain TEP1, active compounds read low 1.02 | S. cerevisiae deletion strains, locus YNL153C, strain GIM3, active compounds read low 1.01 | S. cerevisiae deletion strains, locus YNL175C, strain NOP13, active compounds read low 0.996 | S. cerevisiae deletion strains, locus YNL183C, strain NPR1, active compounds read low 0.952 | S. cerevisiae deletion strains, locus YNL197C, strain WHI3, active compounds read low 1.01 | S. cerevisiae deletion strains, locus YNL209W, strain ssb2, active compounds read low 0.996 | S. cerevisiae deletion strains, locus YNL224C, strain SQS1, active compounds read low 0.989 | S. cerevisiae deletion strains, locus YNL233W, strain BNI4, active compounds read low 1.01 | S. cerevisiae deletion strains, locus YNL248C, strain rpa49, active compounds read low 0.992 | S. cerevisiae deletion strains, locus YNL250W, strain rad50, active compounds read low 1 | S. cerevisiae deletion strains, locus YNL271C, strain bni1, active compounds read low 0.986 | S. cerevisiae deletion strains, locus YNL298W, strain CLA4, active compounds read low 1 | S. cerevisiae deletion strains, locus YNL307C, strain MCK1, active compounds read low 1.01 | S. cerevisiae deletion strains, locus YNL322C, strain KRE1 (second series), active compounds read low 1.01 | S. cerevisiae deletion strains, locus YNL322C, strain KRE1, active compounds read low 1.01 | S. cerevisiae deletion strains, locus YNR049C, strain mso1, active compounds read low 1.01 | S. cerevisiae deletion strains, locus YNR052C, strain pop2, active compounds read low 1 | S. cerevisiae deletion strains, locus YOL006C, strain TOP1, active compounds read low 1 | S. cerevisiae deletion strains, locus YOL012C, strain htz1 1.12 | S. cerevisiae deletion strains, locus YOL147C, strain pex11, active compounds read low 0.992 | S. cerevisiae deletion strains, locus YOR001W, strain rrp6, active compounds read low 1.02 | S. cerevisiae deletion strains, locus YOR061W, strain CKA2, active compounds read low 1.01 | S. cerevisiae deletion strains, locus YOR069W, strain VPS5, active compounds read low 1.01 | S. cerevisiae deletion strains, locus YOR070C, strain gyp1, active compounds read low 0.992 | S. cerevisiae deletion strains, locus YOR080W, strain dia2, active compounds read low 1.02 | S. cerevisiae deletion strains, locus YOR083W, strain WHI5 (second series), active compounds read low 0.985 | S. cerevisiae deletion strains, locus YOR083W, strain WHI5, active compounds read low 1 | S. cerevisiae deletion strains, locus YOR106W, strain vam3, active compounds read low 1.05 | S. cerevisiae deletion strains, locus YOR136W, strain idh2, active compounds read low 1 | S. cerevisiae deletion strains, locus YOR144C, strain elg1, active compounds read low 0.995 | S. cerevisiae deletion strains, locus YOR184W, strain ser1, active compounds read low 1 | S. cerevisiae deletion strains, locus YOR231W, strain MKK1, active compounds read low 0.984 | S. cerevisiae deletion strains, locus YOR265W, strain rbl2, active compounds read low 1.01 | S. cerevisiae deletion strains, locus YOR270C, strain vph1, active compounds read low 0.985 | S. cerevisiae deletion strains, locus YOR290C, strain snf2, active compounds read low 0.96 | S. cerevisiae deletion strains, locus YOR316C, strain cot1, active compounds read low 1 | S. cerevisiae deletion strains, locus YPL051W, strain arl3, active compounds read low 1.02 | S. cerevisiae deletion strains, locus YPL055C, strain LGE1, active compounds read low 1.02 | S. cerevisiae deletion strains, locus YPL078C, strain atp4, active compounds read low 1.06 | S. cerevisiae deletion strains, locus YPL106C, strain sse1, active compounds read low 0.987 | S. cerevisiae deletion strains, locus YPL240C, strain hsp82, active compounds read low 1.04 | S. cerevisiae deletion strains, locus YPL241C, strain CIN2, active compounds read low 1 and 0.988 | S. cerevisiae deletion strains, locus YPL256C, strain CLN2, active compounds read low 1 | S. cerevisiae deletion strains, locus YPR119W, strain clb2, active compounds read low 1 | S. cerevisiae deletion strains, locus YPR141C, strain kar3, active compounds read low 0.998 | S. cerevisiae deletion strains, locus YPR163C, strain tif3, active compounds read low 0.994 | S. cerevisiae deletion strains, locus YPR167C, strain met16, active compounds read low 1 | S. cerevisiae deletion strains, strain wtn01, active compounds read low 0.999 | S. cerevisiae strains, strain wild type, active compounds read low 1.01
